The record followed here is PubChem BioAssay (NCI).

Compounds without any hit were thinned out: in the full panel of roughly 83,000, 20% have a hit.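 The endpoint reported here, percent growth, reads 100 for growth as untreated, 0 for no net growth and -100 for all cells dead.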 Values without a mark were called inactive. The source made the active and inactive calls. Rule for the calls: active = growth percent below 10; inactive = the rest.

Common to all, as to test: NCI-60 one-dose screen, 48 h (100 = growth as untreated, 0 = no growth, -100 = all killed)
For test [1], the system named is HCT-15 colon. The note with it: 10 µM unless noted.
Test [2] concerns HT29 colon. Conditions: 10 µM unless noted.
Test [3] concerns SNB-75 CNS. Conditions: 10 µM unless noted.
The subject of test [4] is SNB-19 CNS. The note with it: 10 µM unless noted.
Test [5] has as its system U251 CNS. Conditions: 10 µM unless noted.
Test [6] deals with SK-MEL-5 melanoma. The note with it: 10 µM unless noted.
The subject of test [7] is UACC-62 melanoma. The note with it: 10 µM unless noted.
The subject of test [8] is LOX IMVI melanoma. The note with it: 10 µM unless noted.
Test [9] deals with SK-MEL-28 melanoma. The note with it: 10 µM unless noted.
Test [10] deals with SK-MEL-2 melanoma. Conditions: 10 µM unless noted.
Test [11] concerns EKVX NSCLC. Conditions: 10 µM.
Test [12] has as its system SN12C renal. The note with it: 10 µM unless noted.
For test [13], the system named is UO-31 renal. Conditions: 10 µM unless noted.
For test [14], the system named is TK-10 renal. The note with it: 10 µM unless noted.
The test system of test [15] is ACHN renal. Conditions: 10 µM unless noted.
Test [16] has as its system CAKI-1 renal. Conditions: 10 µM unless noted.
For test [17], the system named is CCRF-CEM leukemia. The note with it: 10 µM.
Test [18] has as its system MOLT-4 leukemia. Conditions: 10 µM unless noted.
Test [19] has as its system A498 renal. Conditions: 10 µM unless noted.

In the case of `C[C@]12C=CC(=O)C=C1[C@@H](F)C[C@@H]1[C@@H]2[C@@H](O)C[C@@]2(C)[C@H]1CC[C@]2(O)C(=O)CO`, the growth is 108% in test [1]; 103% in [2]; 145% in test [3]; 96.2% in test [4]; 108% in [5]; 120% in test [6]. Besides, the growth in test [7] was 110%; in test [8], 103%; in test [9], 124%; in test [10] it was 107%; in [11], 83%; in [12], 69.8%. The growth in [13] was 79.3%; in [14] it was 107%; in [15], 99.4%; in [16] it was 88.6%; in [17], 46.5%; in test [18], 108%.
`COc1ccc2c(c1)/C(=C1/S/C(=N/c3nnc(C)s3)NC1=O)C(=O)N2Cc1ccc(Br)cc1`: the growth is 27.5% in test [1]; 35.4% in test [2]; 45.7% in [3]; 24.7% in [4]; 14.3% in test [5]; 36.3% in test [6]. Further, the growth in [7] was 32.9%; in test [8], 32.1%; in test [9], 32.6%; in test [10], 25.6%; in test [11] it was 31.8%; in test [12] it was 43.4%. Further, the growth in test [13] was 42.6%; in test [14], 35%; in test [15], 36.2%; in test [19], 4.62% (active); in test [17], 21.2%; in [18], 20.7%.
Consider `COc1ccccc1CNCCCN1C(=O)c2ccc3c4c(ccc(c24)C1=O)C(=O)N(CCCNCc1ccccc1OC)C3=O`, for which the growth was -69.2% (active) in [1]; -59.5% (active) in test [2]; -95.7% (active) in test [3]; -68.8% (active) in test [4]; -89.5% (active) in [5]; -100% (active) in [6]. Also, the growth was -72.5% (active) in [7]; -63.1% (active) in test [8]; -90.6% (active) in [9]; -80.5% (active) in test [10]; -63.6% (active) in [11]; -78.2% (active) in test [12]. The growth in test [13] was -84% (active); in test [14], -77.9% (active); in test [15], -46.8% (active); in [16] it was -29.1% (active); in test [17], -12.7% (active); in [18], -37% (active).
Consider `COCC(=O)NNc1[nH]c(-c2ccc(OC)cc2)cc1C#N`, for which the growth was 107% in test [1]; 110% in test [2]; 120% in test [3]; 114% in test [4]; 103% in [5]; 117% in test [6]. Also, the growth in test [7] is 99.4%; in test [8] it was 110%; in test [9], 120%; in [10], 108%; in test [11], 112%; in test [12], 112%. The growth is 95.4% in [13]; 92.7% in test [14]; 110% in [15]; 105% in [16]; 116% in test [19]; 55.9% in test [17]. Also, the growth in test [18] was 81.8%.
For the molecule `O=C1c2ccccc2CCc2ccccc21`, the growth is 105% in test [1]; 103% in [2]; 91.8% in test [3]; 100% in test [4]; 93.1% in test [5]; 98.6% in test [6]. For the same molecule, the growth in [7] was 95.6%; in [8] it was 93.6%; in test [9], 106%; in test [11], 89.4%; in test [12], 96.7%; in test [13], 84%. For the same molecule, the growth is 99.3% in test [14]; 102% in [15]; 90.5% in [16]; 91.8% in [17]; 111% in [18].
For the molecule `Cc1nc(N)sc1C(=O)NCCO`, the growth in test [1] was 108%; in [2], 112%; in test [3], 105%; in test [4] it was 101%; in test [5], 106%; in [6] it was 103%. The growth is 93.8% in test [7]; 104% in [8]; 113% in [9]; 12.8% in test [10]; 113% in [11]; 101% in test [12]. The growth was 80.2% in test [13]; 112% in test [14]; 103% in test [15]; 129% in test [16]; 119% in test [19]; 60.6% in test [17]. Also, the growth in [18] was 155%.
For the molecule `CC(=O)Nc1nc(C)c(C(=O)N/N=C/N2CCOCC2)s1`, the growth in [1] is 105%; in [2], 107%; in [3], 101%; in test [4], 104%; in test [5], 101%; in [6], 112%. The growth is 98.4% in test [7]; 106% in test [8]; 111% in test [9]; 34.1% in [10]; 122% in test [11]; 105% in [12]. For the same molecule, the growth in test [13] is 89%; in test [14], 103%; in test [15], 104%; in [16], 140%; in [19] it was 110%; in [17], 76.3%. Also, in [18], the growth was 188%.
Turning to `O=C(O)c1ccc(Br)nc1`, the growth in test [1] is 97.8%; in [2], 96.1%; in test [3], 81.7%; in [4] it was 95.3%; in test [5], 93.8%; in test [6] it was 102%. Also, the growth in test [7] is 95.8%; in test [8] it was 97.2%; in [9], 104%; in test [10] it was 96.1%; in test [11], 95.6%; in test [12] it was 98.1%. Further, the growth in [13] is 86.3%; in [14], 86.8%; in [15], 103%; in test [17], 95.7%; in test [18], 99.8%.
